# Experimental data published in PubChem BioAssay (NCATS).
# Results filed as inconclusive are left out. Values without a mark were called inactive. The call rests on the fitted dose curve; in most records, active means well fitted inhibition curve with a large enough effect; inconclusive means small, poorly fitted or top-dose-only effect; inactive means no such curve, though single readings can be large or run the other way.
# Biological target: Retinaldehyde dehydrogenase 3 (Homo sapiens) (UniProt P47895)
# Assay: qHTS for Inhibitors of the Aldehyde Dehydrogenase Family (ALDH1A3) Primary screen (AID 2061315);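 further: plate controls were DMSO vehicle for no effect and reference inhibitor for full effect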
# Conditions: ALDH inhibition qHTS; series mostly up to 56 µM; activity change, negative = inhibition: at the top concentration
row,SMILES,"activity change, negative = inhibition"
1,CCOc1cc(C)c(Cl)cc1S(=O)(=O)n1cnc2ccccc21,2.2% [at 28 µM]
2,O=C(Cc1ccc(Cl)c(Cl)c1)Nc1ccc([S+](=O)([O-])Nc2ccccn2)cc1,17.1%
3,Cc1ccc(OCCn2c(CCNC(=O)c3ccccn3)nc3ccccc32)cc1,10.8%
4,O=C(Nc1ccc(-c2nc3ccccc3[nH]2)cc1)Nc1ccc2occc2c1,2.5%
5,O=S(=O)(c1ccccc1)N1CCN(c2nccc(-c3cccs3)n2)CC1,6.72%
6,Cc1ccc(NS(=O)(=O)c2ccccc2C(=O)Nc2nc(-c3ccccc3)cs2)cc1,-0.208%
7,Fc1cccc(CNc2ncnc3ccc(-c4cccc(Cl)c4)cc23)c1,-3.89%
8,CS(=O)(=O)c1ccc(C(=O)OCC#CCSc2nnc(-c3cccc4ccccc34)o2)cc1,1.8%
9,Cc1cn([C@H]2C[C@H](N[S+](=O)([O-])c3ccc4c(c3)OCCO4)[C@@H](CO)O2)c(=O)[nH]c1=O,0.0885%
